Experimental data as given in the supplement of paper PMC12282887.
± gives the standard deviation of the averaged measurements.

Experiments:
Assay in all cases: promoter activity interaction Z-score (Lux/OD deviation from empty-vector control); higher = stronger promoter induction by the compound
[1] = tested on: E. coli BW25113 acrABp lux reporter
Method in brief: (§1)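 Four 1:2 dilutions of each compound were tested in biological duplicates on E. coli BW25113 carrying low-copy luxCDABE promoter reporters, either wild type or deleted for one of three genes. Cultures of 40 µl LB Lennox in 384-well plates were kept at 37°C and read for OD600 and luminescence every 30 min for 12 h. Integration windows were 0–8 h for wild type and 1–9 h for deletion strains, and wells under 10% of the median growth value were discarded. The score is a Z-transformed residual of growth-normalised luminescence relative to a control fit.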

[2] = tested on: E. coli BW25113 micFp lux reporter
Method in brief: as §1

[3] = tested on: E. coli BW25113 ompFp lux reporter
Method in brief: as §1

[4] = tested on: E. coli BW25113 robp lux reporter
Method in brief: as §1

[5] = tested on: E. coli BW25113 soxSp lux reporter
Method in brief: as §1

[6] = tested on: E. coli BW25113 tolCp lux reporter
Method in brief: as §1

[7] = 19.1 µg/ml, genetic background: wild type
[8] = 19.1 µg/ml, genetic background: ΔmarA
[9] = 19.1 µg/ml, genetic background: Δrob
[10] = 19.1 µg/ml, genetic background: ΔsoxS
[11] = 38.3 µg/ml, genetic background: wild type
[12] = 38.3 µg/ml, genetic background: ΔmarA
[13] = 38.3 µg/ml, genetic background: Δrob
[14] = 38.3 µg/ml, genetic background: ΔsoxS
[15] = 76.6 µg/ml, genetic background: wild type
[16] = 76.6 µg/ml, genetic background: ΔmarA
[17] = 76.6 µg/ml, genetic background: Δrob
[18] = 76.6 µg/ml, genetic background: ΔsoxS
[19] = 153.1 µg/ml, genetic background: wild type
[20] = 153.1 µg/ml, genetic background: ΔmarA
[21] = 153.1 µg/ml, genetic background: Δrob
[22] = 153.1 µg/ml, genetic background: ΔsoxS

**Q.** With Nc1ccc(C(=O)O)c(O)c1 [4-Aminosalicylic acid] as the compound, how does the “promoter activity interaction Z-score” value [1, 7] read?
**A.** Its value is -0.149 ± 0.057.

**Q.** And the “promoter activity interaction Z-score” value [1, 8]?
**A.** The value was -0.463 ± 0.94.

**Q.** What about the “promoter activity interaction Z-score” value [1, 9] of the same compound?
**A.** Its value is -0.0648 ± 0.1.

**Q.** And the “promoter activity interaction Z-score” value [1, 10]?
**A.** Its value is 0.0906 ± 0.23.

**Q.** And the “promoter activity interaction Z-score” value [1, 11]?
**A.** The value was -0.194 ± 0.071.

**Q.** And the “promoter activity interaction Z-score” value [1, 12]?
**A.** The value was -0.226 ± 0.02.

**Q.** What about the “promoter activity interaction Z-score” value [1, 13] of the same compound?
**A.** The value was 0.179 ± 0.24.

**Q.** And the “promoter activity interaction Z-score” value [1, 14]?
**A.** Its value is 0.221 ± 0.28.

**Q.** And the “promoter activity interaction Z-score” value [1, 15]?
**A.** Its value is -0.276 ± 0.035.

**Q.** What about the “promoter activity interaction Z-score” value [1, 16] of the same compound?
**A.** Its value is -0.0192 ± 0.31.

**Q.** What about the “promoter activity interaction Z-score” value [1, 17] of the same compound?
**A.** Its value is -0.218 ± 0.18.

**Q.** What about the “promoter activity interaction Z-score” value [1, 18] of the same compound?
**A.** Its value is -0.00319 ± 0.25.

**Q.** What about the “promoter activity interaction Z-score” value [1, 19] of the same compound?
**A.** Its value is -0.212 ± 0.19.

**Q.** And the “promoter activity interaction Z-score” value [1, 20]?
**A.** Its value is 0.164 ± 0.025.

**Q.** What about the “promoter activity interaction Z-score” value [1, 21] of the same compound?
**A.** Its value is 0.0189 ± 0.39.

**Q.** And the “promoter activity interaction Z-score” value [1, 22]?
**A.** Its value is 0.952 ± 1.3.

**Q.** What about the “promoter activity interaction Z-score” value [2, 7] of the same compound?
**A.** The value was 0.127 ± 0.069.

**Q.** And the “promoter activity interaction Z-score” value [2, 8]?
**A.** Its value is 0.157 ± 0.12.

**Q.** And the “promoter activity interaction Z-score” value [2, 9]?
**A.** Its value is 0.223 ± 0.068.

**Q.** And the “promoter activity interaction Z-score” value [2, 10]?
**A.** The value was 0.335 ± 0.24.

**Q.** And the “promoter activity interaction Z-score” value [2, 11]?
**A.** Its value is 0.103 ± 0.31.

**Q.** What about the “promoter activity interaction Z-score” value [2, 12] of the same compound?
**A.** Its value is 0.0571 ± 0.12.

**Q.** What about the “promoter activity interaction Z-score” value [2, 13] of the same compound?
**A.** Its value is 0.346 ± 0.16.

**Q.** What about the “promoter activity interaction Z-score” value [2, 14] of the same compound?
**A.** Its value is 0.348 ± 0.31.

**Q.** And the “promoter activity interaction Z-score” value [2, 15]?
**A.** Its value is 0.399 ± 0.11.

**Q.** What about the “promoter activity interaction Z-score” value [2, 16] of the same compound?
**A.** The value was 0.312 ± 0.014.

**Q.** And the “promoter activity interaction Z-score” value [2, 17]?
**A.** Its value is 0.842 ± 0.12.

**Q.** What about the “promoter activity interaction Z-score” value [2, 18] of the same compound?
**A.** The value was 0.567 ± 0.32.

**Q.** And the “promoter activity interaction Z-score” value [2, 19]?
**A.** The value was 0.955 ± 0.34.

**Q.** And the “promoter activity interaction Z-score” value [2, 20]?
**A.** Its value is 0.278 ± 0.066.

**Q.** And the “promoter activity interaction Z-score” value [2, 21]?
**A.** The value was 1.89 ± 0.16.

**Q.** And the “promoter activity interaction Z-score” value [2, 22]?
**A.** Its value is 2.24 ± 0.04.

**Q.** What about the “promoter activity interaction Z-score” value [3, 7] of the same compound?
**A.** Its value is -0.191 ± 0.28.

**Q.** What about the “promoter activity interaction Z-score” value [3, 8] of the same compound?
**A.** The value was -0.0337 ± 0.042.

**Q.** And the “promoter activity interaction Z-score” value [3, 9]?
**A.** Its value is 0.485 ± 0.12.

**Q.** What about the “promoter activity interaction Z-score” value [3, 10] of the same compound?
**A.** The value was 0.498 ± 0.63.

**Q.** What about the “promoter activity interaction Z-score” value [3, 11] of the same compound?
**A.** The value was -0.538 ± 0.33.

**Q.** What about the “promoter activity interaction Z-score” value [3, 12] of the same compound?
**A.** The value was 0.43 ± 0.48.

**Q.** What about the “promoter activity interaction Z-score” value [3, 13] of the same compound?
**A.** Its value is 0.92 ± 0.71.

**Q.** And the “promoter activity interaction Z-score” value [3, 14]?
**A.** Its value is 0.203 ± 0.35.

**Q.** What about the “promoter activity interaction Z-score” value [3, 15] of the same compound?
**A.** The value was -0.751 ± 0.39.

**Q.** And the “promoter activity interaction Z-score” value [3, 16]?
**A.** Its value is -0.414 ± 0.39.

**Q.** And the “promoter activity interaction Z-score” value [3, 17]?
**A.** The value was -0.49 ± 0.65.

**Q.** And the “promoter activity interaction Z-score” value [3, 18]?
**A.** Its value is -0.5 ± 0.67.

**Q.** What about the “promoter activity interaction Z-score” value [3, 19] of the same compound?
**A.** Its value is -0.516 ± 0.52.

**Q.** And the “promoter activity interaction Z-score” value [3, 20]?
**A.** Its value is 0.0436 ± 0.35.

**Q.** What about the “promoter activity interaction Z-score” value [3, 21] of the same compound?
**A.** The value was 0.0977 ± 1.

**Q.** And the “promoter activity interaction Z-score” value [3, 22]?
**A.** Its value is 0.625 ± 1.1.

**Q.** What about the “promoter activity interaction Z-score” value [4, 7] of the same compound?
**A.** The value was -0.222 ± 0.014.

**Q.** And the “promoter activity interaction Z-score” value [4, 8]?
**A.** Its value is -0.199 ± 0.69.

**Q.** What about the “promoter activity interaction Z-score” value [4, 9] of the same compound?
**A.** Its value is -0.314 ± 0.28.

**Q.** And the “promoter activity interaction Z-score” value [4, 10]?
**A.** The value was -0.201 ± 0.76.

**Q.** And the “promoter activity interaction Z-score” value [4, 11]?
**A.** Its value is -0.158 ± 0.15.

**Q.** And the “promoter activity interaction Z-score” value [4, 12]?
**A.** The value was 0.308 ± 0.07.

**Q.** What about the “promoter activity interaction Z-score” value [4, 13] of the same compound?
**A.** The value was 0.333 ± 0.35.

**Q.** And the “promoter activity interaction Z-score” value [4, 14]?
**A.** The value was 0.11 ± 0.31.

**Q.** What about the “promoter activity interaction Z-score” value [4, 15] of the same compound?
**A.** Its value is -0.0528 ± 0.63.

**Q.** What about the “promoter activity interaction Z-score” value [4, 16] of the same compound?
**A.** The value was -0.845 ± 0.11.

**Q.** And the “promoter activity interaction Z-score” value [4, 17]?
**A.** The value was -0.29 ± 0.49.

**Q.** What about the “promoter activity interaction Z-score” value [4, 18] of the same compound?
**A.** Its value is -0.381 ± 0.64.

**Q.** And the “promoter activity interaction Z-score” value [4, 19]?
**A.** Its value is -0.356 ± 0.24.

**Q.** And the “promoter activity interaction Z-score” value [4, 20]?
**A.** The value was 0.439 ± 0.5.

**Q.** What about the “promoter activity interaction Z-score” value [4, 21] of the same compound?
**A.** Its value is -0.252 ± 0.99.

**Q.** What about the “promoter activity interaction Z-score” value [4, 22] of the same compound?
**A.** The value was 0.0401 ± 0.42.

**Q.** What about the “promoter activity interaction Z-score” value [5, 7] of the same compound?
**A.** Its value is 0.0858 ± 0.3.

**Q.** What about the “promoter activity interaction Z-score” value [5, 8] of the same compound?
**A.** Its value is 0.563 ± 0.097.

**Q.** What about the “promoter activity interaction Z-score” value [5, 9] of the same compound?
**A.** Its value is 0.674 ± 0.079.

**Q.** What about the “promoter activity interaction Z-score” value [5, 10] of the same compound?
**A.** The value was 0.458 ± 0.71.

**Q.** And the “promoter activity interaction Z-score” value [5, 11]?
**A.** Its value is -0.0504 ± 0.074.

**Q.** And the “promoter activity interaction Z-score” value [5, 12]?
**A.** Its value is 0.547 ± 0.088.

**Q.** What about the “promoter activity interaction Z-score” value [5, 13] of the same compound?
**A.** Its value is 0.688 ± 0.15.

**Q.** And the “promoter activity interaction Z-score” value [5, 14]?
**A.** The value was 0.377 ± 0.54.

**Q.** And the “promoter activity interaction Z-score” value [5, 15]?
**A.** Its value is 0.102 ± 0.028.

**Q.** And the “promoter activity interaction Z-score” value [5, 16]?
**A.** The value was 0.199 ± 0.076.

**Q.** And the “promoter activity interaction Z-score” value [5, 17]?
**A.** The value was 0.581 ± 0.14.

**Q.** And the “promoter activity interaction Z-score” value [5, 18]?
**A.** The value was 0.29 ± 0.88.

**Q.** And the “promoter activity interaction Z-score” value [5, 19]?
**A.** Its value is -0.173 ± 0.12.

**Q.** What about the “promoter activity interaction Z-score” value [5, 20] of the same compound?
**A.** The value was 0.349 ± 0.045.

**Q.** What about the “promoter activity interaction Z-score” value [5, 21] of the same compound?
**A.** The value was 0.403 ± 0.16.

**Q.** And the “promoter activity interaction Z-score” value [5, 22]?
**A.** The value was 0.259 ± 0.95.

**Q.** And the “promoter activity interaction Z-score” value [6, 7]?
**A.** Its value is -0.487 ± 1.9.

**Q.** What about the “promoter activity interaction Z-score” value [6, 8] of the same compound?
**A.** Its value is -1.05 ± 0.26.

**Q.** And the “promoter activity interaction Z-score” value [6, 9]?
**A.** The value was 1.71 ± 2.

**Q.** And the “promoter activity interaction Z-score” value [6, 10]?
**A.** Its value is -0.0483 ± 0.2.

**Q.** What about the “promoter activity interaction Z-score” value [6, 11] of the same compound?
**A.** Its value is -0.154 ± 1.3.

**Q.** And the “promoter activity interaction Z-score” value [6, 12]?
**A.** Its value is -0.0748 ± 0.1.

**Q.** What about the “promoter activity interaction Z-score” value [6, 13] of the same compound?
**A.** Its value is 0.149 ± 0.17.

**Q.** And the “promoter activity interaction Z-score” value [6, 14]?
**A.** Its value is 0.687 ± 1.6.

**Q.** What about the “promoter activity interaction Z-score” value [6, 15] of the same compound?
**A.** Its value is -0.119 ± 0.018.

**Q.** What about the “promoter activity interaction Z-score” value [6, 16] of the same compound?
**A.** Its value is -0.241 ± 0.77.
